# Laboratory results from PubChem BioAssay.
# The source made the active and inactive calls. Unless noted, the rule behind the calls is not given here.
# Key:
# [1] = compounds binding Alexa647 anti-His antibody – biochemical, small-molecule microarray, 635 nm fluorescence, artefact control for SMM control protein annotation, primary screen (AID 1128); conditions: higher = more signal;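 note: score merges feature fluorescence with signal-to-noise for each printed compound spot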
# [2] = tested on: Human papillomavirus type 1a E7 protein (residues 1-88); experiment: HPV1a E7 small-molecule binders, primary screen, biochemical, small-molecule microarray, residues 1-88, 635 nm (AID 1129); conditions: small-molecule microarray binding, fluorescence 635 nm; higher = more signal
# [3] = target: Focal adhesion kinase 1 (Homo sapiens) (UniProt Q05397); experiment: PTK2 protein binding on printed compound slides – biochemical, small-molecule microarray, 635/667 nm fluorescence, BSA, DTT, primary screen (AID 1130); conditions: 635 nm fluorescence, higher = more signal;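 note: composite of spot emission at 667 nm and signal to noise over triplicate slides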
# Sequence of Focal adhesion kinase 1 (Homo sapiens) (Q05397 whole entry, looked up): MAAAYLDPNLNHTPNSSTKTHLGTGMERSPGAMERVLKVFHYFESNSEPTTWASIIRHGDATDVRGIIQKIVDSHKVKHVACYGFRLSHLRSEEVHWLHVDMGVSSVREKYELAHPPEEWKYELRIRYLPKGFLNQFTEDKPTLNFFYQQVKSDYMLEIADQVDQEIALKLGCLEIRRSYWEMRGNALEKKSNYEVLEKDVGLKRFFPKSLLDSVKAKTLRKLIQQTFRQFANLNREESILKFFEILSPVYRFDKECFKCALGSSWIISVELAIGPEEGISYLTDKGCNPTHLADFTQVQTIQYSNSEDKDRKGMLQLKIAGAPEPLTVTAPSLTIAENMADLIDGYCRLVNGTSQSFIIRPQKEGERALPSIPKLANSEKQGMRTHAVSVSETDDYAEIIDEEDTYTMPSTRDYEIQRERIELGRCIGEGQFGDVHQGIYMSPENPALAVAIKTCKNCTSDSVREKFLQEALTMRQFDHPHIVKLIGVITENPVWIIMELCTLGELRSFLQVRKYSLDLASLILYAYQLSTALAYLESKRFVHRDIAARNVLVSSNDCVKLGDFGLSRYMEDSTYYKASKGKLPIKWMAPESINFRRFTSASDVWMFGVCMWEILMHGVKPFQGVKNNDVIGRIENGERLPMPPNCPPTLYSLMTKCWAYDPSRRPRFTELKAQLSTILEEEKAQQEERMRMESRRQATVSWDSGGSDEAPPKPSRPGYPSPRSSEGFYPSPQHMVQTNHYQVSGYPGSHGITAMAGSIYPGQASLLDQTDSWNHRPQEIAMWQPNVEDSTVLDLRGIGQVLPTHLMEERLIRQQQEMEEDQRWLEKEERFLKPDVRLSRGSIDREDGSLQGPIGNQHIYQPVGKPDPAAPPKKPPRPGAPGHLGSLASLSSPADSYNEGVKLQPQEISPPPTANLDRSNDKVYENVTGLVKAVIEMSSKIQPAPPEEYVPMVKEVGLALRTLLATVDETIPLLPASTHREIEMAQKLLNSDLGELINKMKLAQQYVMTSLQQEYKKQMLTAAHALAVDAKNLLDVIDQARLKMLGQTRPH
# [4] = tested on: Fibrinogen (Alexa647-labelled); experiment: Alexa647-fibrinogen binding to printed small molecules – biochemical, small-molecule microarray, 635/667 nm fluorescence, artefact control for SMM control-protein annotation, profiling panel (AID 1131); conditions: fibrinogen-A647 binding fluorescence, higher = more signal;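 note: z-score merges 667 nm fluorescence with per-spot signal-to-noise over triplicate slides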
# [5] = target: Follistatin (Homo sapiens) (UniProt P19883); experiment: FST protein binding to printed compounds – biochemical, small-molecule microarray, 635/667 nm fluorescence, primary screen (AID 1132); conditions: 635 nm fluorescence, higher = more signal
# Sequence of Follistatin (Homo sapiens) (P19883 whole entry, looked up): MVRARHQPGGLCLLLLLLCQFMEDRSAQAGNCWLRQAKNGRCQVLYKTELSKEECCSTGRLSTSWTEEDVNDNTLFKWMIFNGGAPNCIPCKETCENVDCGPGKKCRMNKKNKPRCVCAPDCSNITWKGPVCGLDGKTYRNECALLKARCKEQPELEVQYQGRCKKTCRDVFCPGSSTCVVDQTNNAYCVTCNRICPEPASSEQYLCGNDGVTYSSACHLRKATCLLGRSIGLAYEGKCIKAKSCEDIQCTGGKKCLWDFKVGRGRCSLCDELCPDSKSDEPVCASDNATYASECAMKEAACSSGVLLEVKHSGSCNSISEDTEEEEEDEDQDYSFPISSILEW
# [6] = target: Fibroblast growth factor 2 (Homo sapiens) (UniProt P09038); experiment: basic fibroblast growth factor binding to printed compounds – biochemical, small-molecule microarray, 635/667 nm fluorescence, primary screen (AID 1133); conditions: FGF2, fluorescence 635/667, higher = more signal
# Sequence of Fibroblast growth factor 2 (Homo sapiens) (P09038 whole entry, looked up): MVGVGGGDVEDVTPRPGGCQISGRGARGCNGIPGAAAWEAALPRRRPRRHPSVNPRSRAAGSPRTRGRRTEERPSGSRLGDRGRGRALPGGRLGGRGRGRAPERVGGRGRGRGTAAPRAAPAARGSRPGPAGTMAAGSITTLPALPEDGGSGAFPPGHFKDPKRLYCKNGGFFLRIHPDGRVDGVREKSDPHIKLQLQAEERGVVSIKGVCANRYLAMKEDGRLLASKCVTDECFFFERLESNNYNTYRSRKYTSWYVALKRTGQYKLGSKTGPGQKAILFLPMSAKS
# [7] = JC-1 mitochondrial potential readout, lung cancer cells – cell-based, A549, JC-1 fluorescence, basal, 24 h, 100 nL, profiling panel (AID 1138); conditions: higher = more signal;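 note: A549 lung adenocarcinoma cells under basal conditions with no added stimulus; test concentration not given here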
# [8] = tested on: Lefty1; experiment: Lefty1 protein binding to printed compounds – biochemical, small-molecule microarray, 635/667 nm fluorescence, primary screen (AID 1139); conditions: fluorescence 635/667, higher = more signal
# [9] = tested on: wheat germ agglutinin (Triticum aestivum), Alexa647-labelled; experiment: Alexa647-WGA lectin binding to printed small molecules – biochemical, small-molecule microarray, 635/667 nm fluorescence, artefact control for SMM control-protein annotation, profiling panel (AID 1140); conditions: WGA-A647 binding, 635 nm fluorescence, higher = more signal;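 note: score merges 667 nm feature emission with signal to noise over triplicate slides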
# [10] = target: Luciferin 4-monooxygenase (Photinus pyralis) (UniProt P08659); experiment: inhibition of purified Photinus pyralis luciferase – biochemical, luminescence, purified enzyme, 2006 set, primary screen (AID 1141); conditions: purified firefly luciferase, SteadyGlo luminescence, 30 min; higher = more signal, called active from +8 up or from −8 down;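 note: cell-free assay with purified firefly luciferase at 100 ng per well in PBS; test concentration not given here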
# Sequence of Luciferin 4-monooxygenase (Photinus pyralis) (P08659 whole entry, looked up): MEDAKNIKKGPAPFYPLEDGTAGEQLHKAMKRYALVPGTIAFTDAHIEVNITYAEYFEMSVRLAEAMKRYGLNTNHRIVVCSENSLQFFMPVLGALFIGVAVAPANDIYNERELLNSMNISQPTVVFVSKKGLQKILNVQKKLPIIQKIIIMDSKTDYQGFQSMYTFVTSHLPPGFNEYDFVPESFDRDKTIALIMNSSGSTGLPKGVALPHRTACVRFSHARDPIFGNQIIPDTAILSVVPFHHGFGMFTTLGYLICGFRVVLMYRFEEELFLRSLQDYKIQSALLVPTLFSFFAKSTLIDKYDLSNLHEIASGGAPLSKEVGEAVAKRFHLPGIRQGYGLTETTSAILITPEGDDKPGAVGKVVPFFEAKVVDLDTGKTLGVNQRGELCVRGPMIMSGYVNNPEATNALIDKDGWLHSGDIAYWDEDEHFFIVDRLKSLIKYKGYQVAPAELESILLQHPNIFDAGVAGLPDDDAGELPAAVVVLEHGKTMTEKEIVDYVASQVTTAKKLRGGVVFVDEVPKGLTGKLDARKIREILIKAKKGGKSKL
# [11] = tested on: Wnt5a (protein binding on small-molecule microarray); experiment: small molecules binding Wnt5a protein – biophysical, small-molecule microarray, 635/667 nm fluorescence, primary screen (AID 1142); conditions: 635 nm fluorescence, higher = more signal;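 note: fluorescence read at 667 nm with signal to noise per printed feature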
# [12] = ATP-based viability of Huh7 replicon cells – cell-based, CellTiter-Glo luminescence, basal, 48 h, cytotoxicity control for HCV replication inhibitor project, primary screen (AID 1143); conditions: higher = more signal, called active from +8 up or from −8 down;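 note: Huh7 hepatoma cells carrying a hepatitis C replication reporter with no stimulus; test concentration not given here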
# [13] = Pseudomonas biofilm growth suppression – PAO1 strain, BacTiter-Glo luminescence, LB-PBS, primary screen (AID 1144); conditions: P. aeruginosa PAO1 biofilm, 12 h, higher = more signal
# [14] = basal CRE-LacZ reporter activity in PC12 – cell-based, unstimulated, primary screen (AID 1145); conditions: no forskolin, luminescence, 4.5 h, higher = more signal, called active from +8 up or from −8 down
# [15] = forskolin-driven CRE-LacZ activity in PC12 – cell-based, CRE-LacZ reporter, forskolin-stimulated, primary screen (AID 1146); conditions: luminescence, 4.5 h, higher = more signal, called active from +8 up or from −8 down;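 note: PC12 cells with 6xCRE LacZ reporter stimulated by forskolin 10 µM; beta-galactosidase reporter signal reflecting CREB driven transcription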
# [16] = target: Streptavidin (Streptomyces avidinii) (UniProt P22629); experiment: compounds binding control protein streptavidin – biophysical, small-molecule microarray, 635/667 nm fluorescence, artefact control for SMM compound annotation, primary screen (AID 1147); conditions: higher = more signal;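 note: signal reflects streptavidin binding to arrayed compounds as a control protein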
# Sequence of Streptavidin (Streptomyces avidinii) (P22629 whole entry, looked up): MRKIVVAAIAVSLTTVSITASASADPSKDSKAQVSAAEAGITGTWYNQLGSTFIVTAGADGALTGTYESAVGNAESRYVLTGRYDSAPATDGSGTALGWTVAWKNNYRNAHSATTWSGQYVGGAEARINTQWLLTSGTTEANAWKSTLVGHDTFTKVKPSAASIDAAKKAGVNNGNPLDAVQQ
# [17] = probe aInhba binding on compound microarray – biochemical, small-molecule microarray, 635/667 nm fluorescence, primary screen (AID 1148); conditions: higher = more signal;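 note: score merges 667nm spot fluorescence with signal-to-noise for antibody binding to printed compounds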
# [18] = target: Torsin-1A (Homo sapiens) (UniProt O14656); experiment: TOR1A wild-type binding on microarray – cell lysate, small-molecule microarray, lysate, 635/667 nm, primary screen (AID 1149); conditions: COS7 hTOR1A-WT lysate, 635 nm fluorescence, higher = more signal
# Sequence of Torsin-1A (Homo sapiens) (O14656 whole entry, looked up): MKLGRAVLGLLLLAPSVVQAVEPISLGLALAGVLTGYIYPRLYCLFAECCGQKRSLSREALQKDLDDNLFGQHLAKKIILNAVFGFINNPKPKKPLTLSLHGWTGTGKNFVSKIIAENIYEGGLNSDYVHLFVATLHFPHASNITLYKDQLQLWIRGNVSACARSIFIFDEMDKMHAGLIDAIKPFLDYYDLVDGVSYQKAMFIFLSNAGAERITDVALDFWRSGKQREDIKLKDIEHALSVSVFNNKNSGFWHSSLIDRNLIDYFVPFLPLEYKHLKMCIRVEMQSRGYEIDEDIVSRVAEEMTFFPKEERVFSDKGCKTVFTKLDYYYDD
# [19] = target: Torsin-1A (Homo sapiens) (UniProt O14656); experiment: torsin A mutant lysate binding on microarrays – cell lysate, small-molecule microarray, COS7 lysate, 635/667 nm fluorescence, primary screen (AID 1150); conditions: COS7 hTOR1A mutant lysate, 635 nm fluorescence, higher = more signal;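 note: score pools 667 nm emission and signal to noise measuring lysate protein binding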
# [20] = tested on: Sonic hedgehog protein (Shh); experiment: Sonic hedgehog microarray binding compounds – biochemical, small-molecule microarray, 635/667 nm fluorescence, primary screen (AID 1151); conditions: 635 nm fluorescence, higher = more signal;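 note: Shh protein binding to compounds spotted on small-molecule microarray slides; score combines spot fluorescence intensity with signal-to-noise across triplicate slides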
Compound,composite z-score [1],composite z-score [2],composite z-score [3],composite z-score [4],composite z-score [5],composite z-score [6],z-score [7],composite z-score [8],composite z-score [9],z-score [10],composite z-score [11],z-score [12],z-score [13],z-score [14],z-score [15],composite z-score [16],composite z-score [17],composite z-score [18],composite z-score [19],composite z-score [20]
CCN1C(C)=C(C(=O)OC)[C@@H](c2ccccc2)N2C(=O)[C@](O)(C(=O)OC)CC(C(C)=O)=C12,-1.01,0.127,0.0644,0.123,0.398,0.0171,1.07,0.638,0.278,-0.695 (inactive),0.24,0.0021 (inactive),-0.63 (inactive),-0.324 (inactive),-0.482 (inactive),-0.466,-0.0986,0.837,0.153,0.742
COC(=O)[C@@H]1CC[C@H](C)[C@@H](c2ccc(Br)cc2)N1C[C@H](O)CN=[N+]=[N-],0.383,-0.459,0.709,0.118,-0.117,0.0395,-0.821,0.17,0.162,-0.169 (inactive),-0.106,-0.999 (inactive),-1.5 (inactive),-0.522 (inactive),-0.369 (inactive),0.127,-0.05,0.386,0.827,0.26
COc1ccc(COC(=O)NN=C2C[C@@H](O)[C@@H](O)[C@@H]3[C@@H]4C(=O)N([C@@H](C)c5ccccc5)C(=O)[C@@H]4CC[C@H]23)cc1,-0.485,-0.521,-0.393,-0.137,-0.528,-0.509,-0.419,-0.794,0.271,0.779 (inactive),0.366,-1.71 (inactive),-0.183 (inactive),1.79 (inactive),-0.183 (inactive),1.02,0.0667,-0.982,0.106,-0.983
COC(=O)[C@H](C)NC(=O)CCC1CC(OC(=O)NCc2cccc3ccccc23)CC2(CCCC(COC(=O)NCc3ccccc3)O2)O1 (stereo not given in full),0.432,0.976,0.388,0.893,0.729,0.846,-0.139,1.17,0.22,1.09 (inactive),0.276,-1.12 (inactive),-1.33 (inactive),-0.437 (inactive),0.0493 (inactive),0.777,0.0901,0.283,0.542,1.07
CCOC(=O)[C@H](Cc1ccccc1)NC(=O)CCC1CC(OC(=O)NCCc2ccc(F)cc2)CC2(CCCC(COC(=O)NCc3cccc(C(F)(F)F)c3)O2)O1 (stereo not given in full),0.554,1.16,0.31,0.943,0.787,0.696,0.578,1.64,0.502,0.871 (inactive),0.011,-2.08 (inactive),0.885 (inactive),-0.162 (inactive),-0.605 (inactive),0.899,-0.101,0.386,0.376,1.48
C[C@H]1C=CCC(=O)OC[C@H](C)C(=O)N2CCC[C@H]2C(=O)OC1,-0.637,-1.44,-0.943,-1.09,1.43,2.01,-0.823,1.61,-1.18,1.32 (inactive),0.193,-0.401 (inactive),-0.324 (inactive),-0.324 (inactive),0.0267 (inactive),-0.176,-0.182,3.32,3.03,2.35
CC(C)=CCCC(C)=CCON=C1C[C@@H](O)[C@@H](O)[C@@H]2[C@@H]3C(=O)N(Cc4ccc5c(c4)OCO5)C(=O)[C@@H]3CC[C@H]12,0.364,0.838,-0.0613,0.855,0.779,0.613,-0.564,1.04,0.793,0.497 (inactive),0.352,-1.61 (inactive),0.802 (inactive),-0.295 (inactive),0.489 (inactive),0.133,-0.0332,0.46,0.724,0.728
CC(C)[C@H](NC(=O)OC(C)(C)C)[C@@H](O)CC(=O)C(C)(C)C,-0.007,-0.195,-0.402,0.0622,0.359,0.516,0.109,0.627,-0.0466,0.0879 (inactive),-0.103,0.207 (inactive),-1.09 (inactive),-0.795 (inactive),-0.422 (inactive),0.247,-0.148,0.322,0.0647,0.473
CCOC(=O)[C@H](CC(C)C)NC(=O)CCC1CC(OC(=O)NCCc2ccc(F)cc2)CC2(CCCC(COC(=O)NCc3cccc4ccccc34)O2)O1 (stereo not given in full),0.229,0.982,0.2,0.279,1.27,0.634,0.755,0.774,0.0787,0.6 (inactive),-0.165,-0.731 (inactive),-0.596 (inactive),-0.889 (inactive),1.01 (inactive),1.57,-0.131,-0.169,0.184,0.601
COC(=O)[C@H](C)NC(=O)CCC1CC(OC(=O)NCc2ccc3c(c2)OCO3)CC2(CCCC(COC(=O)NCCCN3CCCC3=O)O2)O1 (stereo not given in full),0.23,1.03,0.174,0.861,0.602,1.42,-0.224,0.777,0.364,0.906 (inactive),0.151,-0.849 (inactive),-0.202 (inactive),0.108 (inactive),0.833 (inactive),0.53,0.111,0.447,0.323,0.78
